According to PubChem BioAssay (Tox21):
Results filed as inconclusive are left out. Where a call stands in place of a potency, no number is given. Values without a mark were called inactive. Calls of active or inactive are those of the source. Unless noted, the call rests on the fitted dose curve; in most records, active means well fitted curve in the direction sought with a large enough effect in the repeat runs; inconclusive means weak or mixed curves; inactive means no such curve, though single readings can be large; an effect the other way counts as inactive or inconclusive.

What was measured:
[1] = qHTS assay to identify small molecule agonists of the peroxisome proliferator-activated receptor delta (PPARd) signaling pathway - cell viability counter screen (AID 743211); further: nearly all actives have a fitted effect of over 55% in size; further: potency means the concentration at half of the fitted maximal effect
Method in brief: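 PPARd-bla HEK293H cells (3000/well) were pre-incubated 5 h at 37 C, then exposed to compound for 17 h at 37 C. After 2 h with LiveBLAzer substrate, CellTiter-Glo was added to the same wells; luminescence read after 30 min at room temperature.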

[2] = molecular target: Peroxisome proliferator-activated receptor delta (Homo sapiens) (UniProt Q03181); assay: qHTS assay to identify small molecule agonists of the peroxisome proliferator-activated receptor delta (PPARd) signaling pathway (AID 743212; calls by dose curve)
Method in brief: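 Quantitative high-throughput agonist screen in a HEK293H beta-lactamase reporter line under UAS control. Compounds in DMSO, at 37 C. Fluorescence read after 2 h with FRET substrate at room temperature.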

[3] = qHTS assay to identify small molecule antagonists of the peroxisome proliferator-activated receptor delta (PPARd) signaling pathway - cell viability counter screen (AID 743213); further: nearly all actives have a fitted effect of over 50% in size
Method in brief: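 PPARd-bla HEK293H cells (3000/well) got compound plus 300 nM L165041 agonist for 17 h at 37 C. Viability in the same wells came from CellTiter-Glo luminescence after 30 min at room temperature.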

[4] = qHTS assay to identify small molecule antagonists of the farnesoid-X-receptor (FXR) signaling pathway - cell viability counter screen (AID 743221; active means well fitted cell-killing curve with a large enough effect in the repeat runs, not every such curve was filed as active; further: nearly all actives have a fitted effect of over 50% in size)
Method in brief: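 GeneBLAzer FXR-UAS-bla HEK 293T cells, compound plus chenodeoxycholic acid (50 uM final), 16 h at 37 C. CellTiter-Glo added to the same wells after the beta-lactamase read; luminescence read after 30 min at room temperature as viability.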

[5] = molecular target: Vitamin D3 receptor (Homo sapiens) (UniProt P11473); assay: qHTS assay to identify small molecule antagonists of the vitamin D receptor (VDR) signaling pathway (AID 743223; active means well fitted inhibition curve with a large enough effect in the signal ratio in the repeat runs, not every such curve was filed as active; the % refers to the signal ratio)
Method in brief: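 VDR-bla cells were treated with compound plus 3 nM final 1alpha,25-dihydroxyvitamin D3 for 16 h at 37C. Beta-lactamase reporter read by B/G FRET substrate fluorescence after 2 h at room temperature. qHTS format.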

[6] = qHTS assay to identify small molecule agonists of the vitamin D receptor (VDR) signaling pathway - cell viability counter screen (AID 743224); further: series mostly up to about 63 µM; nearly all actives have a fitted effect of over 50% in size
Method in brief: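 VDR-bla cell line, quantitative HTS format; 16 h compound incubation (37C, 5% CO2); ATP-based CellTiter-Glo luminescence measured in the reporter assay wells.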

[7] = qHTS assay to identify small molecule antagonists of the vitamin D receptor (VDR) signaling pathway - cell viability counter screen (AID 743225); further: nearly all actives have a fitted effect of over 50% in size
Method in brief: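 VDR-UAS-bla HEK 293T cells were plated and incubated 4 h at 37C, then dosed with compound plus 3 nM (final) 1-alpha,25-dihydroxyvitamin D3 for 16 h. After the 2 h beta-lactamase read, viability in the same wells was read as CellTiter-Glo luminescence after 30 min at room temperature.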

[8] = qHTS assay to identify small molecule agonists of the NFkB signaling pathway (AID 1159509; active means well fitted curve in the direction sought with a large enough effect in the signal ratio in the repeat runs, not every such curve was filed as active; the % refers to the signal ratio; further: series mostly up to about 61 µM)
Method in brief: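 After overnight attachment, reporter cells received test compounds, DMSO or positive controls and were incubated 5 hr at 37 C. FRET substrate was then added for 1.5 hr at room temperature before dual-emission fluorescence reading.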

[9] = qHTS assay to identify small molecule agonists of the NFkB signaling pathway - cell viability counter screen (AID 1159515; calls by dose curve; further: series mostly up to about 61 µM; nearly all actives have a fitted effect of over 55% in size)
Method in brief: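 Viability in NFkB-bla ME-180 cells was measured by CellTiter-Glo luminescence, 30 min room temperature, in wells already treated 5 hr with compounds and read for reporter FRET.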

[10] = qHTS assay to identify small molecule antagonists of the retinoid-related orphan receptor gamma (ROR-gamma) signaling pathway - cell viability counter screen (AID 1159520); further: nearly all actives have a fitted effect of over 50% in size
Method in brief: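 Tet-on ROR gamma CHO cells were given compounds for 2 hr, then doxycycline hyclate at 1 uM final, and incubated 16 hr at 37 C. Viability was measured as ATP content by CellTiter-Glo luminescence.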

[11] = molecular target: Nuclear receptor ROR-gamma (Homo sapiens) (UniProt P51449); assay: qHTS assay to identify small molecule antagonists of the retinoid-related orphan receptor gamma (ROR-gamma) signaling pathway (AID 1159521; further: nearly all actives have a fitted effect of over 50% in size; further: potency means the concentration at half of the fitted maximal effect)
Method in brief: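 Tet-on ROR-gamma CHO cells with ROR response element-luciferase reporter; compounds added 2 hr before 1 uM doxycycline induction, then 16 hr at 37 C. Antagonism scored as decreased ONE-Glo luminescence.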

[12] = qHTS assay to identify small molecule agonists of the AP-1 signaling pathway - cell viability counter screen (AID 1159525; calls by dose curve; further: nearly all actives have a fitted effect of over 55% in size)
Method in brief: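 AP-1-bla ME-180 cells in Opti-MEM with 0.5% dialyzed FBS, compound exposure 5 h at 37 C in 15-point titration. Viability read in the same wells as ATP content by CellTiter-Glo luminescence, normalised to tetra-n-octylammonium bromide and DMSO controls.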

[13] = molecular target: Vitamin D3 receptor (Homo sapiens) (UniProt P11473); assay: qHTS assay to identify small molecule agonists of the vitamin D receptor (VDR) signaling pathway (AID 743222; calls by dose curve)
Method in brief: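 Agonist activity measured in VDR-bla reporter cells. Exposure 16 h, 37C, 5% CO2; detection by B/G FRET substrate, 2 h RT.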

[14] = qHTS assay to identify small molecule agonists of the endoplasmic reticulum stress response signaling pathway - cell viability counter screen (AID 1159517; calls by dose curve)
Method in brief: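 Counter-screen wells were identical to the reporter wells. Cells were plated at 1,500 per well and dosed for 5 hr, then read for luminescence 30 min after CellTiter-Glo addition.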

[15] = molecular target: Peroxisome proliferator-activated receptor delta (Homo sapiens) (UniProt Q03181); assay: qHTS assay to identify small molecule antagonists of the peroxisome proliferator-activated receptor delta (PPARd) signaling pathway (AID 743215; active means well fitted inhibition curve with a large enough effect in the signal ratio in the repeat runs, not every such curve was filed as active; the % refers to the signal ratio;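 further: cells stimulated with agonist L165041 at 300 nM final during compound exposure; series mostly up to about 62 µM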)
Method in brief: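 Antagonist-mode beta-lactamase reporter screen: HEK293H cells with UAS-bla under PPARd control, stimulated by 300 nM L165041 (final) alongside test compound for 17 h at 37 C, then FRET fluorescence after 2 h substrate incubation.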

[16] = qHTS assay to identify small molecule agonists of the farnesoid-X-receptor (FXR) signaling pathway - cell viability counter screen (AID 743218); further: nearly all actives have a fitted effect of over 45% in size
Method in brief: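 In GeneBLAzer FXR-UAS-bla HEK 293T cells, compounds act for 16 h at 37 C. Cell viability is then scored in the reporter wells by CellTiter-Glo, 30 min at RT, luminescence.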

[17] = qHTS assay to identify small molecule agonists of the AP-1 signaling pathway (AID 1159526; calls by dose curve; further: potency means the concentration at half of the fitted maximal effect)
[18] = molecular target: Bile acid receptor (Homo sapiens) (UniProt Q96RI1); assay: qHTS assay to identify small molecule agonists of the farnesoid-X-receptor (FXR) signaling pathway (AID 743220; active means well fitted activation curve with a large enough effect in the signal ratio in the repeat runs, not every such curve was filed as active; the % refers to the signal ratio)
Method in brief: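 Beta-lactamase reporter under UAS control in GeneBLAzer FXR HEK 293T cells (5000/well) measured with LiveBLAzer FRET substrate after 2 h at room temperature. Compound exposure lasted 16 h at 37C.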

[19] = qHTS assay to identify small molecule agonists of the endoplasmic reticulum stress response signaling pathway (AID 1159516; active means well fitted activation curve with a large enough effect in the signal ratio in the repeat runs, not every such curve was filed as active; the % refers to the signal ratio)
Method in brief: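 ER stress element reporter (bla) in HeLa. 1,500 cells/well, overnight attachment; 5 hr compound; 2 hr RT substrate; dual-emission fluorescence.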

[20] = molecular target: Bile acid receptor (Homo sapiens) (UniProt Q96RI1); assay: qHTS assay to identify small molecule antagonists of the farnesoid-X-receptor (FXR) signaling pathway (AID 743217; active means well fitted inhibition curve with a large enough effect in the signal ratio in the repeat runs, not every such curve was filed as active; the % refers to the signal ratio)
Method in brief: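 Beta-lactamase reporter under UAS control in HEK 293T cells; compound exposure 16 h at 37 °C in the presence of chenodeoxycholic acid (50 uM final); signal from B/G FRET substrate after 2 h at room temperature.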

Peroxisome proliferator-activated receptor delta (Homo sapiens), sequence (Q03181 whole entry, looked up): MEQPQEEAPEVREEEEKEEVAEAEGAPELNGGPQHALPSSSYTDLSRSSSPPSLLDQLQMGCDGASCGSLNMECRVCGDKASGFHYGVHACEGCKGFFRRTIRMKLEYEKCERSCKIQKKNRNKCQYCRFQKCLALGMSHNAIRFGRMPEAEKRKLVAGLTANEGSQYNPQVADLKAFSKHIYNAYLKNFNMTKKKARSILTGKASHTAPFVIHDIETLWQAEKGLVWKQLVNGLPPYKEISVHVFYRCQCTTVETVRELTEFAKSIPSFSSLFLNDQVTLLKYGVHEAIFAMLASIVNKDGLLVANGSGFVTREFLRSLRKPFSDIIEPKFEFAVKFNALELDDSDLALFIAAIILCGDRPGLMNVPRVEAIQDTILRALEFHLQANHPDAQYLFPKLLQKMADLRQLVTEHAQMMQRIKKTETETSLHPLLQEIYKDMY
Bile acid receptor (Homo sapiens), sequence (Q96RI1 whole entry, looked up): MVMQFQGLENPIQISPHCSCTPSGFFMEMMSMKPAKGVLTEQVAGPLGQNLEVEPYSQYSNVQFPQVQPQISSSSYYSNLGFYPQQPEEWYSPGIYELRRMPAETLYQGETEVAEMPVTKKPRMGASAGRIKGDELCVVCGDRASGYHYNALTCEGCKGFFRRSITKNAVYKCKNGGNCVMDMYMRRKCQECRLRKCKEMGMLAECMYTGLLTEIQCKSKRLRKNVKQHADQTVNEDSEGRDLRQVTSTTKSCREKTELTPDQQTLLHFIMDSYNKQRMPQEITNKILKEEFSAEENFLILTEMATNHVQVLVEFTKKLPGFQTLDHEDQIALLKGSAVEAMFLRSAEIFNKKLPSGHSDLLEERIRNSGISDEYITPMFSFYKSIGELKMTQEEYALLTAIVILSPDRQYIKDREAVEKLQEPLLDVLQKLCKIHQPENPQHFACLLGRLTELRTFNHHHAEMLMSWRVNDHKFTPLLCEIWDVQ
Vitamin D3 receptor (Homo sapiens), sequence (P11473 whole entry, looked up): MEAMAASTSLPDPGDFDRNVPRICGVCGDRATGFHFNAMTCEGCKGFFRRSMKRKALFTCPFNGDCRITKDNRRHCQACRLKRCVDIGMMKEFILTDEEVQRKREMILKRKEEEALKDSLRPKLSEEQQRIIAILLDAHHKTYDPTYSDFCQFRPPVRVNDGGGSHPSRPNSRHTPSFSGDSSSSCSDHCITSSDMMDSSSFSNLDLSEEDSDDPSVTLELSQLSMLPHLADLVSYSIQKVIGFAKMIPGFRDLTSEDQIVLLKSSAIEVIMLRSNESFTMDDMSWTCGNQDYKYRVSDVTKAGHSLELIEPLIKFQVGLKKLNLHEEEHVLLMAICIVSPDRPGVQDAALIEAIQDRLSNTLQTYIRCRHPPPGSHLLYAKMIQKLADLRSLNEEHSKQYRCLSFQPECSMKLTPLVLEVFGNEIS

SMILES	Potency [1]	outcome [2]	Potency [3]	outcome [4]	outcome [5]	Potency [6]	Potency [7]	outcome [8]	outcome [9]	Potency [10]	Potency [11]	outcome [12]	outcome [13]	outcome [14]	outcome [15]	Potency [16]	Potency [17]	outcome [18]	outcome [19]	outcome [20]
CC(C)C1=CC2=CC[C@@H]3[C@](C)(CCC[C@@]3(C)C(=O)O)[C@H]2CC1	inactive	inactive	inactive	inactive	inactive	inactive	inactive	inactive	inactive	inactive	inactive	inactive	–	–	–	–	–	–	–	–
CC1(C)O[C@@H]2C[C@H]3[C@@H]4CCC5=CC(=O)CC[C@]5(C)[C@@]4(F)[C@@H](O)C[C@]3(C)[C@]2(C(=O)CCl)O1	inactive	–	inactive	inactive	–	inactive	–	inactive	inactive	inactive	13.3 µM (active)	inactive	inactive	inactive	–	–	–	–	–	–
CCCNC(C)(C)COC(=O)c1ccccc1	inactive	inactive	inactive	inactive	inactive	inactive	inactive	inactive	inactive	inactive	–	inactive	–	inactive	inactive	inactive	inactive	–	–	–
CC/C=C\CCOC(=O)C(C)C	inactive	inactive	inactive	inactive	inactive	–	inactive	inactive	inactive	inactive	–	inactive	–	inactive	–	inactive	inactive	–	–	–
CCCCCCCCc1ccc(S(=O)(=O)O)cc1	43.3 µM (active)	–	–	inactive	inactive	–	inactive	inactive	inactive	inactive	inactive	inactive	inactive	inactive	inactive	inactive	–	inactive	–	–
CO[Si](C)(C)OC	inactive	inactive	inactive	–	–	inactive	inactive	inactive	inactive	inactive	–	inactive	–	inactive	–	inactive	inactive	–	–	–
CC(C)C[C@H](NC(=O)OCC1c2ccccc2-c2ccccc21)C(=O)O	inactive	inactive	inactive	–	–	inactive	inactive	inactive	inactive	inactive	inactive	inactive	–	inactive	–	inactive	–	inactive	–	–
CCc1cc(Cl)c(OC)c(C(=O)NC[C@@H]2CCCN2CC)c1O	inactive	inactive	inactive	–	inactive	inactive	inactive	–	inactive	inactive	inactive	inactive	inactive	inactive	inactive	–	–	–	inactive	–
CN1CCN(c2c(F)cc3c(=O)c(C(=O)O)cn4c3c2SCC4)CC1	inactive	inactive	inactive	inactive	inactive	inactive	inactive	inactive	inactive	inactive	–	inactive	inactive	inactive	inactive	inactive	inactive	inactive	–	inactive
CCCCc1ccc2nc(NC(=O)OC)[nH]c2c1	–	–	inactive	inactive	–	inactive	inactive	inactive	inactive	inactive	inactive	–	inactive	inactive	–	inactive	–	inactive	–	–
OCc1ccccc1O	inactive	–	inactive	inactive	inactive	inactive	inactive	inactive	inactive	inactive	–	inactive	inactive	inactive	–	inactive	inactive	–	–	–
Clc1cccc(-c2cc(Cl)cc(Cl)c2)c1	inactive	–	inactive	inactive	inactive	inactive	inactive	inactive	inactive	inactive	inactive	–	inactive	inactive	–	–	–	–	–	–
Oc1ccccc1F	inactive	–	inactive	inactive	inactive	inactive	–	inactive	inactive	inactive	–	inactive	inactive	inactive	–	inactive	inactive	inactive	–	–
CC(=O)Nc1ccc(C)c(Cl)c1	inactive	inactive	–	inactive	inactive	inactive	inactive	inactive	inactive	inactive	–	inactive	inactive	inactive	inactive	–	inactive	inactive	–	inactive
O=c1[nH]cnc2c1ncn2[C@@H]1O[C@H](CO)[C@@H](O)[C@H]1O	inactive	inactive	inactive	inactive	inactive	inactive	inactive	inactive	inactive	inactive	inactive	inactive	inactive	inactive	inactive	inactive	–	inactive	–	–
CCNCCO	inactive	inactive	inactive	inactive	–	inactive	inactive	–	inactive	inactive	inactive	inactive	–	inactive	–	inactive	–	inactive	inactive	inactive
CCOC(=O)NCCC[Si](OCC)(OCC)OCC	inactive	inactive	inactive	inactive	–	inactive	inactive	–	inactive	inactive	inactive	–	–	inactive	inactive	inactive	inactive	–	inactive	–
CN1[C@@H]2CC[C@H]1CC(OC(=O)c1c[nH]c3ccccc13)C2 (some centres undefined)	inactive	inactive	inactive	inactive	–	inactive	inactive	–	inactive	inactive	–	inactive	–	inactive	inactive	–	23.9 µM (active)	inactive	–	–
